Assay outcomes from PubChem.
IDE exosite FP – insulin-degrading enzyme (human) exo-site inhibition. P14735. purified IDE, FL-6b probe fluorescence polarization; hits give low values. z-score at 20 µM. hit rate 6.3% among 17,000;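 active = z-score of -3 or lower, meaning strong loss of probe binding signal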;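 note: His-tagged human IDE residues 42-1019 made in E. coli with 30 nM FL-6b probe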
Target sequence (P14735 42-1019 limits assumed): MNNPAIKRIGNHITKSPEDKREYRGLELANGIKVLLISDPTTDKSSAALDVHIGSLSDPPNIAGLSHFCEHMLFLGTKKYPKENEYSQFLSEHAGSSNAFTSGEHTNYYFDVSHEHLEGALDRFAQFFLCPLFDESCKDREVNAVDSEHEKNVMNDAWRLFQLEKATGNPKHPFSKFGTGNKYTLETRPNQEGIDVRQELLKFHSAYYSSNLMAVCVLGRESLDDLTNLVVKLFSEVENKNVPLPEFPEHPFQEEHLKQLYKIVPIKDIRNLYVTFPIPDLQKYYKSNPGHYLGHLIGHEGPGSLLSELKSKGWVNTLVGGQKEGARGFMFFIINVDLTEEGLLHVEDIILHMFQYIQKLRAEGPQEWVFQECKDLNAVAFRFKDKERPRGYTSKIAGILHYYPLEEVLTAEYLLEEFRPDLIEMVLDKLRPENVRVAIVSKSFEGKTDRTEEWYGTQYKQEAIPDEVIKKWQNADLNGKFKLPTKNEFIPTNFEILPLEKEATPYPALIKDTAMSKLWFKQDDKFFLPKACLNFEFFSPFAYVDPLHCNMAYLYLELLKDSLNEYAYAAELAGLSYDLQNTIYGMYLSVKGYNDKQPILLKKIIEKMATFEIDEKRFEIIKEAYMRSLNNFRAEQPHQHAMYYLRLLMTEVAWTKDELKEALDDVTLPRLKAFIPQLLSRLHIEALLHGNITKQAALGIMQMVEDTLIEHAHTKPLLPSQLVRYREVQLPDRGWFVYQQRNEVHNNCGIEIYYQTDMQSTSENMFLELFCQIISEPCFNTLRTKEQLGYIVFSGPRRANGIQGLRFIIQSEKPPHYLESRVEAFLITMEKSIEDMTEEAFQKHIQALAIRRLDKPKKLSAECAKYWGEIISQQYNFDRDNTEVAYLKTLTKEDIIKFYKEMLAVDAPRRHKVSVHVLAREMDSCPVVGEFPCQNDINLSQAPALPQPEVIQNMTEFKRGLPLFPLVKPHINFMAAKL
The depositor's hits bear a star. Shown is part of a subset that was picked to be rich in hits.

SMILES | IDE exosite FP
Cc1cccc(-c2ccc([C@H]3[C@@H](CO)N4CCCCN(C(=O)c5ccncc5)C[C@H]34)cc2)c1 | -18*
Cn1cnc(S(=O)(=O)N2CCCCN3[C@@H](CO)[C@@H](c4ccc(-c5ccccc5)cc4)[C@@H]3C2)c1 | -5.6*
CC(=O)N1CCCCN2[C@@H](CO)[C@@H](c3ccc(C#Cc4ccccc4F)cc3)[C@@H]2C1 | -2.9
COc1ccccc1-c1ccc(C2[C@@H]3CN(S(=O)(=O)c4ccc(C)cc4)C[C@H]2N3)cc1 (stereo partly specified) | -1.2
O=S(=O)(c1ccccc1)N1CCCCN2[C@@H](CO)[C@@H](c3ccc(C#Cc4ccccc4)cc3)[C@@H]2C1 | -5.9*
O=C(Nc1ccccc1F)N1CCCCN2[C@H](C1)[C@H](c1ccc(C3=CCCC3)cc1)[C@@H]2CO | 4.4
COc1ccc(-c2ccc([C@H]3[C@@H](CO)N4C(=O)CN(C(=O)c5cccnc5)C[C@@H]34)cc2)cc1 | 2.7
COCC(=O)N1[C@H](C#N)[C@H](c2ccccc2C2=CCCCC2)[C@@H]1CO | 1.8
COc1cccc(C#Cc2ccc([C@H]3[C@@H](CO)N4C(=O)CN(C(=O)Cc5cccnc5)C[C@@H]34)cc2)c1 | -1.6
CCC(=O)N1CCCCN2[C@H](C1)[C@@H](c1ccc(C#Cc3cccnc3)cc1)[C@@H]2CO | -2.4
O=C(NC1CCCC1)N1CC(=O)N2[C@H](CO)[C@@H](c3ccc(-c4cccnc4)cc3)[C@@H]2C1 | -12*
CC(C)(O)C#Cc1ccc([C@H]2[C@@H](CO)N3CCCCN(C(=O)c4cccc(F)c4)C[C@@H]23)cc1 | 1.2
COCC#Cc1ccc([C@@H]2[C@@H](CO)N3C(=O)CN(C(=O)Nc4ccccc4F)C[C@@H]23)cc1 | 1.3
Cc1ccc(-c2ccc(C3[C@H]4CNC[C@@H]3N4S(=O)(=O)c3ccccc3)cc2)cc1 (stereo partly specified) | 5
COc1ccccc1-c1ccc([C@@H]2[C@H](C#N)N(C(=O)CN(C)C)[C@H]2CO)cc1 | -5.1*
COc1ccccc1-c1ccc([C@@H]2[C@@H](C#N)N(C(=O)c3cccnc3)[C@@H]2CO)cc1 | -34*
N#C[C@H]1[C@@H](c2ccccc2-c2ccccc2F)[C@@H](CO)N1C(=O)C1CCOCC1 | 1.4
CC(C)NC(=O)N1CCCCN2[C@H](C1)[C@@H](c1ccc(Br)cc1)[C@@H]2CO | 2.7
CCCC#Cc1ccc([C@H]2[C@H](CO)N3C(=O)CN(C(=O)NC4CCCC4)C[C@@H]23)cc1 | -3
O=C(Cc1ccccn1)N1CC(=O)N2[C@H](CO)[C@@H](c3ccc(-c4ccccc4)cc3)[C@H]2C1 | -0.4
Cc1cccc(-c2ccc([C@H]3[C@@H](CO)N4C(=O)CN(C(=O)c5cnccn5)C[C@@H]34)cc2)c1 | -9.3*
CCC(=O)N1[C@H](CO)[C@H](c2ccc(C3=CCCC3)cc2)[C@@H]1CNC1CCCCC1 | 0.0078
Cc1nc(N2[C@@H](C#N)[C@@H](c3ccccc3)[C@@H]2CO)sc1C | 0.64
CCCNC(=O)N1C[C@H]2[C@@H](c3ccccc31)[C@@H](CO)N2Cc1cccc(OC)c1 | 1.8
COc1cccc(S(=O)(=O)N2C[C@@H]3N[C@H](C2)C3c2ccc(-c3ccccc3OC)cc2)c1 (stereo partly specified) | -2.2
SMILES | IDE exosite FP
CO[C@@H]1CC[C@@H]2CCN(C)C(=O)CCCN(C)C(=O)c3cc(C#N)ccc3OC[C@H]1O2 | 0.87
N#C[C@@H]1[C@H](c2ccccc2C2=CCCCC2)[C@H](CO)N1C(=O)Nc1ccccc1F | -0.19
CC(C)CC#Cc1ccc([C@@H]2[C@@H](CO)N3CCCCN(C(=O)NC4CCCC4)C[C@@H]23)cc1 | 1.8
Cc1ccc(CN2CC(=O)N3[C@@H](CO)[C@H](c4ccc(-c5cccnc5)cc4)[C@@H]3C2)cc1 | -3.1*
COc1ccccc1-c1ccc([C@H]2[C@@H](CO)N(C(=O)C3CC3)[C@H]2C#N)cc1 | -1.7
CN1C(=O)c2cc(NC(=O)Nc3ccccc3F)ccc2OC[C@H]2O[C@@H](CC(=O)NCCc3ccncc3)CC[C@H]21 | -1.5
CC(C)C#Cc1ccc([C@@H]2[C@H](CO)N3C(=O)CN(C(=O)c4ccc5c(c4)OCO5)C[C@@H]23)cc1 | -1.3
COc1ccc2c3c(n(C)c2c1)[C@H](CO)N(Cc1ccncc1)CC31CN(C(=O)Nc2cccc(F)c2)C1 | 0.68
CO[C@@H]1CN(C)C(=O)c2cc(NC(=O)NC3CCCCC3)ccc2OC[C@H](C)N(CC2CCOCC2)C[C@@H]1C | -0.6
CCC(=O)N1CC(=O)N2[C@H](CO)[C@@H](c3ccc(-c4ccccc4F)cc3)[C@@H]2C1 | -5.2*
COc1ccc(C#Cc2ccc([C@@H]3[C@@H](CO)N4CCCCN(C(=O)Nc5ccccc5F)C[C@@H]34)cc2)cc1 | 0.14
Cc1noc(C)c1NC(=O)N1C[C@H](O)COC[C@@H]2O[C@@H](CC(=O)N[C@H]3CCN(Cc4ccccc4)C3)CC[C@H]21 | -0.061
Cc1ccc(-c2ccc([C@@H]3[C@@H](CO)N4C(=O)CN(C(=O)NC(C)C)C[C@H]34)cc2)cc1 | -0.83
CS(=O)(=O)N1[C@H](C#N)[C@@H](c2ccccc2)[C@@H]1CO | 5.4
